SMILES strings stand for the structures. Values without a mark were called inactive. Calls follow the shape of the dose curve; as a rule, active = well fitted curve in the direction sought with a large enough effect; inconclusive = small, poorly fitted or top-dose-only effect, or another doubt; inactive = no such curve, though single readings can be large or run the other way.

Sequence of Thyrotropin receptor (Homo sapiens) (P16473 whole entry, looked up): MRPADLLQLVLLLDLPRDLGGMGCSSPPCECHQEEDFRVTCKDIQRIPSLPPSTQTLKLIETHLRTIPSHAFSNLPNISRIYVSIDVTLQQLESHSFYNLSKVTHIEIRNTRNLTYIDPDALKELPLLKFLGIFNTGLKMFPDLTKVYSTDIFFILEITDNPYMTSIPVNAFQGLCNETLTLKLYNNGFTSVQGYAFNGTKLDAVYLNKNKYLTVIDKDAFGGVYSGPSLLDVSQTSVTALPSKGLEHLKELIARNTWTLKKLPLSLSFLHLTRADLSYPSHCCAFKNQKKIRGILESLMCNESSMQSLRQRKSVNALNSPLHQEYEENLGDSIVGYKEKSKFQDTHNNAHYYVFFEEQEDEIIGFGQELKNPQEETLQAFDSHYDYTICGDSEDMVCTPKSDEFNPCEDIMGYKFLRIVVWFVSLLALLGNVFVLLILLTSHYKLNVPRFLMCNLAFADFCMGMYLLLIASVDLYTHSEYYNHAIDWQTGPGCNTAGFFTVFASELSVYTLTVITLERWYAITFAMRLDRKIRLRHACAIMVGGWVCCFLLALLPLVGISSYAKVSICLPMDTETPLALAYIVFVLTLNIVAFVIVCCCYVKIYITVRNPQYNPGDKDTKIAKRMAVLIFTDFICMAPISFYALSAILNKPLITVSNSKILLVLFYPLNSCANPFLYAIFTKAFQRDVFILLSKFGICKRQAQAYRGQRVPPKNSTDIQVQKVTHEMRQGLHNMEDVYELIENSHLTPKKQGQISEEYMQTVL

For this assay, the target named is Thyrotropin receptor (Homo sapiens) (UniProt P16473). As to the kind of experiment: qHTS Assay for Antagonists of the Thyroid Stimulating Hormone Receptor (AID 488980). Also: 0% is about no effect. Conditions: TSHR-expressing cells, cAMP antagonist read-out; series mostly up to 57.5 µM; activity, negative = inhibition: at the top concentration. The text has this:
TSH is an alpha/beta heterodimeric glycoprotein hormone secreted from the anterior pituitary gland which belongs to the glycoprotein hormone family. The actions of TSH are mediated by a seven-transmembrane receptor, which upon TSH binding couples preferentially to the G-alpha (s) protein (Gs), resulting in activation of adenylate cyclase and increase in cyclic adenosine 3', 5' monophosphate (cAMP). The TSH receptor (THSR) is mainly expressed in thyroid follicular cells and regulates their growth and function. This cell based assay was conducted on a TSHR transfected HEK 293 cell line, measuring cAMP stimulation using antibody-based Homogeneous Time Resolved Fluorescence (HTRF).
Our goal is to identify small molecules that will inhibit (antagonize) the thyroid-stimulating hormone receptor (TSHR), a member of the 7 transmembrane-spanning receptor (7TMR) family of cell surface receptors. TSHR-mediated hyperthyroidism is important in thyroid pathology. The development of small molecule antagonists of TSHR may lead to therapeutic approaches for TSHR-mediated hyperthyroidism caused by constitutively activating mutations or stimulating auto-antibodies associated with Graves' disease. Graves' disease is the leading cause of hyperthyroidism and is caused by autoantibodies that stimulate TSHR (TsAbs) causing thyroid growth and unregulated overproduction of thyroid hormones and existing treatments have liabilities (agranulocytosis). In addition, TSHRs are known to be expressed in multiple extrathyroidal tissues including bone, brain, kidney, testis, fat and cells of the immune system but the role of the TSHR in these tissues is not clear. Therefore, TSHR antagonists/inverse agonists could be used as probes of extrathyroidal TSHR function. Finally, TSHR inverse agonists, which are a subclass of antagonists that inhibit agonist-independent (or basal or constitutive) TSHR signaling, could be used to inhibit TSH-independent signaling in patients with recurrent or metastatic thyroid cancer who are receiving thyroid hormone to suppress TSH.
An anti cAMP antibody contains a fluorescent cryptate tag (excitation 337 nm; emission 620 nm) and the acceptor is cAMP-d2 (excitation 620 nm; emission 665 nm). When antibody and cAMP-d2 interact and are excited by a 337 nm light, a FRET occurs resulting in emission at 665 nm. The assay is competition between cAMP-d2 and cAMP (from the cell lysate). The homogeneous protocol allows for one step dispense after stimulation that is automation friendly.
Step, Parameter, Value, Description
1, Cells, 3 uL, 2000 TSHR freshly harvested cells/well 1536 TC treated White solid bottom plate (Cells resuspended in 10 mM HEPES buffered HBSS and 70 uM RO 20-1724)
2, Compound, 23 nL, Libraries and controls
3, Compound, 1 uL, EC80 TSH (4 nM final)
5, Reagent, 2 uL, cAMP antibody diluted 1:20 in lysis buffer
6, Time, 30 minutes, Room temperature
7, Detector, HTRF settings, Viewlux
In the case of `O=C(O)c1cc[c]([Hg][Cl])cc1`, the “activity, negative = inhibition” value is -0.258%.

On to `COc1ccc2[nH]c3c(c2c1)CCNC3`, for which the “activity, negative = inhibition” value was -0.795%.

As to `CCOC(=O)c1ncn2c1[C@@H]1CCCN1C(=O)c1cc(OC)ccc1-2`, the “activity, negative = inhibition” value was -0.329%.

Turning to `C[N+]1(C)CCN(c2ccccc2)CC1`, the “activity, negative = inhibition” value was -1.61%.

Consider `CN(C(=O)Cc1ccc(Cl)c(Cl)c1)C(CN1CCCC1)c1cccc(OCC(=O)O)c1` (stereo not given), for which the “activity, negative = inhibition” value was -0.727%.

For the compound `CC(Cc1ccc(OCC(=O)O)cc1)NCC(O)c1cccc(Cl)c1` (stereo not given), the “activity, negative = inhibition” value is -2.04%.

With `CCCN1CCCC2Cc3[nH]ncc3CC21` (stereo not given), the “activity, negative = inhibition” value was -1.71%.

In the case of `NC(Cc1ccc(N(CCCl)CCCl)cc1)C(=O)O` (stereo not given), the “activity, negative = inhibition” value was -0.531%.

As for `c1ccc2c(c1)[I+]c1ccccc1-2`, the “activity, negative = inhibition” value is -2.47%.

Turning to `NC(=O)c1cc(N2CC2)c([N+](=O)[O-])cc1[N+](=O)[O-]`, the “activity, negative = inhibition” value is -1.27%.

In the case of `N[C@@H](Cn1oc(=O)[nH]c1=O)C(=O)O`, the “activity, negative = inhibition” value was -0.556%.

As for `C#CCN[C@H](C)Cc1ccccc1`, the “activity, negative = inhibition” value is -0.557%.

Regarding `Ic1ccccc1CNC1C2CCN(CC2)C1C(c1ccccc1)c1ccccc1` (stereo not given), the “activity, negative = inhibition” value was -0.12%.

On to `CC1(C(=O)O)C2CCC(O2)C1(C)C(=O)O` (stereo not given), for which the “activity, negative = inhibition” value is -1.78%.

Turning to `C[C@H](Cc1ccc2c(c1)OC(C(=O)O)(C(=O)O)O2)NC[C@H](O)c1cccc(Cl)c1`, the “activity, negative = inhibition” value is -0.698%.

Take `CN1C2CCC1CC(OC(c1ccccc1)c1ccccc1N)C2` (stereo not given): the “activity, negative = inhibition” value was -1.68%.

In the case of `NC(N)=Nc1ccc2[nH]c3c(c2c1)C[C@@]1(O)[C@H]2Cc4ccc(O)c5c4[C@@]1(CCN2CC1CC1)[C@H]3O5`, the “activity, negative = inhibition” value was -1.93%.

For `N[C@@H](CCl)C(=O)O`, the “activity, negative = inhibition” value was -1.25%.

For `NCC(CP(=O)(O)O)c1ccc(Cl)cc1` (stereo not given), the “activity, negative = inhibition” value is -1.9%.

`CCn1cnc2c(Nc3cccc(Cl)c3)nc(N[C@@H]3CCCC[C@@H]3N)nc21`: the “activity, negative = inhibition” value is -0.165%.

`CCN(CC)c1ncnc2c1ncn2[C@@H]1O[C@H](COP(=O)(O)OP(=O)(O)C(Br)(Br)P(=O)(O)O)[C@@H](O)[C@H]1O`: the “activity, negative = inhibition” value is -1.09%.

`CCCN1CC[C@@H]2c3cc(O)ccc3CC[C@@H]21`: the “activity, negative = inhibition” value is -0.537%.

Take `COc1cc(CC(C)N)c(OC)cc1I` (stereo not given): the “activity, negative = inhibition” value was -2.07%.

As to `CN(N=O)c1ccc(O)c(O)c1`, the “activity, negative = inhibition” value is -0.305%.

For `NC(=O)CI`, the “activity, negative = inhibition” value is -1.12%.

Take `N[C@@]1(C(=O)O)CC[C@@H](C(=O)O)C1`: the “activity, negative = inhibition” value was -0.564%.

In the case of `NC(CCCCCP(=O)(O)O)C(=O)O` (stereo not given), the “activity, negative = inhibition” value is -0.337%.

Turning to `CN(N=O)c1cc(O)ccc1O`, the “activity, negative = inhibition” value is 0.11%.

Take `O=P(O)(O)C(Cl)(Cl)P(=O)(O)O`: the “activity, negative = inhibition” value is -1.01%.

Regarding `C[C@@H]1O[C@H](C[N+](C)(C)C)CS1`, the “activity, negative = inhibition” value was 0.922%.

As for `CC(=O)NBr`, the “activity, negative = inhibition” value was -1.23%.

On to `CCCN(CCC)[C@@H]1CCc2cccc(O)c2C1`, for which the “activity, negative = inhibition” value was -0.693%.

For the compound `COc1ccc2[nH]cc(CCN)c2c1`, the “activity, negative = inhibition” value was -1.75%.

On to `Cc1[nH]c2ccc(O)cc2c1CCN`, for which the “activity, negative = inhibition” value was -1.97%.

As for `Clc1cc(I)cc(Cl)c1NC1=NCCN1`, the “activity, negative = inhibition” value is -0.18%.

For `CN1CCc2cccc(Cl)c2CC1`, the “activity, negative = inhibition” value is -0.532%.

Consider `NNC(N)=O`, for which the “activity, negative = inhibition” value is -0.532%.

Take `Nc1ccc(CCN2CCN(c3cccc(C(F)(F)F)c3)CC2)cc1`: the “activity, negative = inhibition” value was -0.188%.

In the case of `CNC(=O)OCC[N+](C)(C)C`, the “activity, negative = inhibition” value is 0.225%.

On to `CC12NC(Cc3ccccc31)c1ccccc12` (stereo not given), for which the “activity, negative = inhibition” value is -0.478%.

Source of the values: PubChem BioAssay (NCATS).
